Screens (PubChem BioAssay)
Only some compounds are listed: those with a hit (about 8.7% of all), similar ones and a draw of the others.
JMJD2A Tudor inh – JMJD2A Tudor domain (human) inhibition. AlphaScreen JMJD2A-Tudor / H3K4me3 peptide binding. actives 4.4% (n = 390,000). AID 504339. Potency, µM (highest dose often 114 µM), without a hit: top-dose activity change, negative = inhibition, hits mostly inhibitors. O75164; further: on the % scale 0 is the no-effect control and ±100 the full control effect; nearly all actives have a fitted effect of over 50% in size
Target sequence (O75164 whole entry, looked up, the tested form may be a part): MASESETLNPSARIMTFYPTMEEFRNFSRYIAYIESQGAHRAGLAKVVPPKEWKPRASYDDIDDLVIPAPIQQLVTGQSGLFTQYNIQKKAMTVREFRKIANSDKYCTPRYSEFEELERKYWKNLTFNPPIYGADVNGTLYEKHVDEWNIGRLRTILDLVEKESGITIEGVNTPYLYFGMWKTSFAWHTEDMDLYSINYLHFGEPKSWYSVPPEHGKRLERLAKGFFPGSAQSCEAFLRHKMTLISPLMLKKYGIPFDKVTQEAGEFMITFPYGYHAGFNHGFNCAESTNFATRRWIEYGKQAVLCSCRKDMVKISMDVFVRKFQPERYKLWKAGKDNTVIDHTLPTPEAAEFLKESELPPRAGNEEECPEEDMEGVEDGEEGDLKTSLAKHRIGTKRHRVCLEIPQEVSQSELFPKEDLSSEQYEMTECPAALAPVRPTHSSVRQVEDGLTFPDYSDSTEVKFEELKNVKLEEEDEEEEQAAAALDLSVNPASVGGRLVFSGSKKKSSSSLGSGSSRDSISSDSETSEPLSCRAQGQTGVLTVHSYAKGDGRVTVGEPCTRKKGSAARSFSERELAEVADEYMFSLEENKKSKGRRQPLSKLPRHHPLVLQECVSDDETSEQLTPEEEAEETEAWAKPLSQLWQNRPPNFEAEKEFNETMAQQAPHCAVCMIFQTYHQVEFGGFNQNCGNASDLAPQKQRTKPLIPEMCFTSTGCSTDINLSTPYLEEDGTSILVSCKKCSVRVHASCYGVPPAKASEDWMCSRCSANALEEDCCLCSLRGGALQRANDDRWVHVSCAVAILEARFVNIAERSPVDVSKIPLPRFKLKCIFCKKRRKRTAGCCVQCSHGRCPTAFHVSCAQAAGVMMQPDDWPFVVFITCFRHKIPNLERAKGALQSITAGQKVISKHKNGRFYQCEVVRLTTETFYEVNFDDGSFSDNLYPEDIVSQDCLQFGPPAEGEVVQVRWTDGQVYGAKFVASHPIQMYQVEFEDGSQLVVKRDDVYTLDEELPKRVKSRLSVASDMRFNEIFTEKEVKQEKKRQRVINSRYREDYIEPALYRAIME
BAZ2B inh – blocks human BAZ2B | AlphaScreen BAZ2B-H3K14Ac peptide displacement | Potency, µM (highest dose often 114 µM), for the others: top-dose activity change, negative = inhibition, actives largely listed as inhibitors | Q9UIF8 | actives 4.4% (n = 360,000); further: on the % scale 0 is the no-effect control and ±100 the full control effect; nearly all actives have a fitted effect of over 60% in size
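Complex of BAZ2B and biotin-H3K14Ac (50 nM apiece) forms over 30 min at RT, then faces library compounds up to 110 uM for another 30 min; AlphaScreen beads added, 20 min dark incubation, luminescence read.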
Sfp inh – Sfp phosphopantetheinyl transferase inhibition; Q9F4F7; Biochemical Sfp PPTase activity, qHTS; Potency, µM, for the others: largest response in the series, negative = inhibition, actives largely listed as inhibitors; actives 3.5% (n = 310,000);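 further: the enzyme is Sfp with the accession as filed and its product quenches rhodamine fluorescence; 0% = enzyme reaction without inhibitor and -100% = no enzyme wells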
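After 15 min at room temperature with compound, 15 nM Sfp received 5 uM rhodamine-CoA plus 12.5 uM BHQ-2-ybbR (50 mM Hepes pH 7.6, 10 mM MgCl2). Rate came from the fluorescence difference over 30 min, ex 525/em 598 nm.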
G9a inh – G9a (human) methyltransferase inhibition; G9a H3K9 monomethylation, AlphaScreen, 2 h; Potency, µM (doses to about 102 µM), for inactives: top-dose activity, negative = inhibition, usual class: inhibitors; actives 8.8% (n = 350,000); further: on the % scale 0 is the no-effect control and ±100 the full control effect; nearly all actives have a fitted effect of over 75% in size
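Signal arises when biotinylated H3K9 peptide, once monomethylated, bridges streptavidin donor and antibody-captured acceptor beads. Enzyme at 20 nM was preincubated 15 min with test compounds; peptide 500 nM and SAM 20 uM then reacted for 2 h.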
ALOX12 inh – inhibitors of human 12S-lipoxygenase ALOX12 | Potency, µM (series often up to 108 µM), inactives show at the highest dose activity change, negative = inhibition, hits mostly inhibitors | purified 12hLO, xylenol orange hydroperoxide absorbance | AID 1671190 | P18054 | actives 1.1% (n = 580,000); further: on the % scale 0 is the no-effect control and ±100 the full control effect
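Purified human 12hLO at 150 nM in 25 mM Hepes, 0.01% Triton X-100, pH 7.0, preincubated 15 min at room temperature with compound. Reaction started with 40 uM arachidonic acid, 30 min at room temperature. Hydroperoxide measured by Fe-xylenol orange, 573/405 nm absorbance ratio.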
HP1b binding inh – blocks HP1-beta chromodomain binding to methylated histone tails | P83916 | AlphaScreen HP1-beta / biotin-H3K9me3 peptide binding | Potency, µM (doses to about 114 µM), for inactives: at the highest dose activity change, negative = inhibition, hits mostly inhibitors | actives 0.56% (n = 390,000) | AID 540317; further: nearly all actives have a fitted effect of over 70% in size
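HP1-beta protein (50 nM final) preincubated 30 min at room temperature with biotinylated H3(1-18)K9me3 peptide (50 nM) in PBS pH 7.4, 0.01% Tween-20, then compound added for 30 min. AlphaScreen streptavidin donor/nickel chelate acceptor beads (10 ug/mL final), 30 min dark, luminescence read.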
An asterisk follows results filed as active; ? = inconclusive; . = no result given; ! = not active in a repeat; [ ] = dose if it differs, or a comment. The call rests on the fitted dose curve; in most records, active means well fitted curve in the direction sought with a large enough effect; inconclusive means small, poorly fitted or top-dose-only effect, or another doubt; inactive means no such curve, though single readings can be large; an effect the other way counts as inactive or inconclusive. Potency means the concentration at half of the fitted maximal effect.

SMILES	JMJD2A Tudor inh	BAZ2B inh	Sfp inh	G9a inh	ALOX12 inh	HP1b binding inh
Cc1cc(=O)c2ccccc2[se]1	.	.	.	.	8.9%	.
C1CCN(c2nc(N/N=C3\CN4CCC3CC4)nc(N3CCCCC3)n2)CC1	.	.	.	.	48.9%	.
CCCCC(=O)c1c(O)c2ccccc2oc1=O	?	-11.5%	5.9%	44.7µM*	?	18.7%
Cc1nc(-c2cccs2)cc([C@H]2CN3CC[C@H]2C[C@@H]3CO)n1	.	.	.	.	22.7%[176 µM]	.
COC(=O)C(O)(c1c(C)[nH]n(-c2ccccc2)c1=O)C(F)(F)F (stereo not given)	-29.9%[57.1 µM]	?	21.2%	31.6µM*	?	45.5%
COc1cc2c(cc1OC)C(C(=O)N1CCC3(CC1)OCCO3)C(c1ccccc1F)N(C)C2=O (stereo not given)	3.1%[57.1 µM]	2.9%	-1.5%	0.794µM*	0.0%	20.4%
O=C(C1c2ccccc2C(=O)N2CCc3ccccc3C12)N1CCC2(CC1)OCCO2 (stereo not given)	-11.3%	-26.9%	13.9%	-30.4%	0.4%	23.1%
CNC(C(=O)c1ccccc1)C(OC)c1ccccc1 (stereo not given)	14.2%	-37.3%	-1.4%	?	?	69.2%
c1ccc2c(CN3CCCCCCC3)c[nH]c2c1	28.2µM*	-5.4%	4.8%	?	?	-8.9%
COc1cc(-c2ccc(N)c(OC)c2)ccc1N	?	50.1µM*	.	0.3%[0.501 µM]	-0.2%	?
O=C1NC(=O)[C@]2(Cc3ccccc3N3CCN(c4ccccc4)CC32)C(=O)N1Cc1ccccc1 (stereo not given in full)	?	-33.5%	-19.6%	5.01µM*	15.8µM*	-2.9%
COc1cc(CC2(CCc3ccncc3)C(=O)N(C)C(=O)N(C)C2=O)cc(OC)c1OC	-16.2%	-14.5%	-2.2%	22.4µM*	0.2%	19.9%
S=c1[nH]c2ccccc2[nH]1	?	-11.7%	-1.7%	12.6µM*	-22.3%	-5.3%
O=C(c1ccc(CNS(=O)(=O)c2ccccc2)cc1)N1CCC2(CC1)OCCO2	?	?	-14.8%	35.5µM*	-19.0%	-1.8%
COc1ccc(C2SCC(=O)Nc3c2c(C)nn3-c2ccccc2)cc1 (stereo not given)	-8.3%	2.3%	3.4%	20.8%[12.7 µM]	19.7%	12.6%
COc1ccccc1N1CCN(C[C@H]2CN3CC[C@H]2C[C@@H]3CNC(=O)Nc2cccc(C#N)c2)CC1	.	.	.	.	7.6%	.
COc1ccc(CCN)cc1O	-3.4%	.	29.3%	?	0.4%	47.2%
Brc1ccc2[nH]cc(/C=N/N3CCCCC3)c2c1	50.1µM*	44.7µM*	-3.9%	?	?	?
O=C(O)CCn1cc(C=C2C(=O)NC(=S)NC2=O)c(-c2ccccc2)n1	12.6µM*	79.4µM*	14.1µM*	.	?	-16.5%
O=C(O)CCn1cc(C=C2C(=O)NC(=S)NC2=O)c(-c2cc3ccccc3oc2=O)n1	89.1µM*	50.1µM*	10µM*	11.2µM*	-0.4%	-13.5%
COc1ccc(CC(=O)N2[C@H]3CC[C@@H]2c2cnc(-c4ccccc4)nc2C3)cc1OC	.	.	.	.	7.4%	.
O=P(NS(=O)(=O)c1ccccc1)(Oc1ccccc1)Oc1ccccc1	?	-39.0%	29.4%	56.2µM*	15.3%	25.0%
CC(C)CN1CCNc2cc(-c3ccccc3)ncc2C1	.	.	.	.	-5.2%[176 µM]	.
O=[N+]([O-])c1ccccc1	.	.	23.4%	27.8%[59 µM]	.	.
C[N+](C)(C)c1ccccc1	?	-12.7%	-5.2%	20µM*	?	17.5%
SMILES	JMJD2A Tudor inh	BAZ2B inh	Sfp inh	G9a inh	ALOX12 inh	HP1b binding inh
c1ccc2c(CNC3CCCCC3)c[nH]c2c1	-19.7%	-4.2%	5.6%	-8.5%	-1.9%	10.4%
O=C1NC(=S)N(c2ccccc2)C(=O)C1C(c1ccncc1)C1C(=O)NC(=S)N(c2ccccc2)C1=O (stereo not given)	-24.7%	-28.3%	?	44.7µM*	-15.8%	29.0%
CNC(C(=O)c1ccccc1)C(OC)c1cccc([N+](=O)[O-])c1 (stereo not given)	-12.2%	-4.0%	6.2%	56.2µM*	-3.4%	39.5%
COc1cc2c(cc1-c1ccc(O)c(F)c1)NC(=O)C21CCN(C(C)=O)CC1	.	.	.	.	16.6%[176 µM]	.
c1ccc2c(CN3CCN(C4CCCCC4)CC3)c[nH]c2c1	?	50.1µM*	-25.8%	50.1µM*	182.1%	?
Nc1ccc2cc(Br)ccc2c1	?	.	-15.0%	50.1µM*	?	?
C/C=C/C1(NCCc2ccccc2)CCCCC1	.	.	.	.	52.8%	.
C[C@@H]1CC2(CCCC[N+]2(C)C)C[C@H]1C	?	-17.1%	18.1%	11.2µM*	?	-2.2%
O=C(Cc1c[nH]c2ccccc12)N1CCN(CC(=O)N2CCCCCC2)CC1	.	.	.	.	-0.3%	.
Cc1ccc(S(=O)(=O)NP(=O)(Oc2ccccc2)Oc2ccccc2)cc1	?	-22.8%	21.7%	56.2µM*	?	18.4%
CCC1(N2CCN(C(=O)COc3cccc(Cl)c3)CC2)CCN(C(=O)NC)C1 (stereo not given)	.	.	.	.	63.6%	.
O=C1/C(=C\c2ccccc2F)N2CCC1CC2	.	.	.	.	102.6%	.
Cc1nc(-c2ccccc2Br)cc([C@H]2CN3CC[C@H]2C[C@@H]3CNS(=O)(=O)c2cccs2)n1	.	.	.	.	18.8%	.
Cc1ccc(-n2nc(C)c3c2NC(=O)CSC3c2ccc3c(c2)OCO3)cc1 (stereo not given)	?	.	56.2µM*	?	?	?
COc1ccc2[nH]cc(CCN=C(NC(=O)c3ccccc3OC)Nc3nc(C)cc(C)n3)c2c1	?	25.1µM*	.	?	-20.5%	-3.7%
S=C(c1ccc(Cl)cc1)N1CCOCC1	-21.2%	-2.3%	39.8µM*	11.2µM*	?	-31.5%
Clc1ccc2sc(C3CCNCC3)nc2c1	-16.9%	1.8%	-5.5%	44.7µM*	?	-7.1%
O=C(c1ccccc1Cl)N1CCC(c2nc3ccccc3s2)CC1	-7.6%	-17.8%	.	10.3%[59 µM]	-13.2%	43.3%
On1ccccc1=S	3.55µM*	-5.5%	.	1.12µM*	-4.9%	?
O=Cc1cn(Cc2c(F)cccc2Cl)c2ccccc12	13.9%	-0.7%	50.1µM*	44.9%[59 µM]	-15.9%	46.5%
O=C1NC(=O)C2(Cc3ccccc3N3CCCC32)C(=O)N1Cc1ccccc1 (stereo not given)	-28.8%	0.9%	56.2µM*	35.5µM*	0.0%	33.3%
OC(COCc1ccc(Cl)cc1)CN1CC=C(c2ccccc2)CC1 (stereo not given)	1.12µM*!	50.1µM*	?	?	?	?
O=C(c1ccc(CNS(=O)(=O)c2ccc(Br)cc2)cc1)N1CCC2(CC1)OCCO2	9.4%	-6.6%	3.5%	7.0%	-16.8%	15.4%
